# Results: PubChem BioAssay (EPA / NIEHS)
# Inconclusive results are not listed. Calls of active or inactive are those of the source. Rule for the calls: active = hit-call score of the fitted dose curve at least 0.9, where 1 is the maximum; inconclusive = response in the unintended direction; inactive = score below 0.9.
# Legend:
# [1] = test system: guinea pig Histamine Receptor (H2), gene 100729734; test: NVS_GPCR_gH2: NovaScreen (NVS) G Protein-Coupled Receptor Assay for guinea pig Histamine Receptor (H2) (AID 2283342)
# Outline: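 Radioligand displacement on guinea pig striatal membranes, 1 h after dosing, filter-based scintillation counting; loss of signal versus DMSO. Single-point screen at 25 uM in duplicate, then concentration-response up to 50 uM.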
# [2] = molecular target: human Constitutive Androstane Receptor (CAR), NR1I3 (gene 9970) (UniProt Q14994); test: NVS_NR_hCAR_Antagonist: NovaScreen (NVS) Nuclear Receptor Binding Assay for human Constitutive Androstane Receptor Antagonism (CAR) (AID 2283344)
# Outline: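 Cell-free TR-FRET binding read 1 h after dosing, antagonist mode; loss of signal versus DMSO baseline. Primary screen in duplicate at a single 25 uM; actives retested in concentration series.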
# [3] = molecular target: bovine Estrogen Receptor (ER), ESR1 (gene 407238) (UniProt P49884); test: NVS_NR_bER: NovaScreen (NVS) Nuclear Receptor Binding Assay for bovine Estrogen Receptor (ER) (AID 2283345);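 note: actives lower the bound radioligand count which means they displace the ER ligand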
# Sequence of bovine Estrogen Receptor (ER), ESR1 (gene 407238) (P49884 whole entry, looked up): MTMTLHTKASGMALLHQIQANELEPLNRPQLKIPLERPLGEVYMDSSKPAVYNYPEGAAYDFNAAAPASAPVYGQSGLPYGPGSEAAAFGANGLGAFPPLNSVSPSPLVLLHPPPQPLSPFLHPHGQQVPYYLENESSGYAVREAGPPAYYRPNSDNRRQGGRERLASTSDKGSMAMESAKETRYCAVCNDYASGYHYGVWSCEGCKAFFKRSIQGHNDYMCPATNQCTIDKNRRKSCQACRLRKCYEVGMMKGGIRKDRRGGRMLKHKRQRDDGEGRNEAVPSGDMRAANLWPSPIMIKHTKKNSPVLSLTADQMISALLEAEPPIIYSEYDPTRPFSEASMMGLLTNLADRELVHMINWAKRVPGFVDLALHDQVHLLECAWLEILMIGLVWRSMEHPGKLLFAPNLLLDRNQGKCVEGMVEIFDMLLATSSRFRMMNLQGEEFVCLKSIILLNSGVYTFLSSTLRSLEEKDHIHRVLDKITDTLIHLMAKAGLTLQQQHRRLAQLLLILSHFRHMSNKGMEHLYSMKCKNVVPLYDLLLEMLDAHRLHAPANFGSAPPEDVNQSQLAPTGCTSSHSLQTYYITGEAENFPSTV
# Outline: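 Displacement of a radioligand from estrogen receptor in bovine uterine membrane preparations; scintillation signal taken at 18 hours, DMSO as baseline. Single-concentration duplicates (25 uM) preceded concentration-response follow-up of actives.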
# [4] = molecular target: chimpanzee Androgen Receptor (AR), AR (gene 747460) (UniProt O97775); test: NVS_NR_cAR: NovaScreen (NVS) Nuclear Receptor Binding Assay for chimpanzee Androgen Receptor (AR) (AID 2283346);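 note: radioligand displacement from AR measured by scintillation counting in a cell-free assay; a loss of bound radioligand signal versus DMSO counts as binding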
# Sequence of chimpanzee Androgen Receptor (AR), AR (gene 747460) (O97775 whole entry, looked up): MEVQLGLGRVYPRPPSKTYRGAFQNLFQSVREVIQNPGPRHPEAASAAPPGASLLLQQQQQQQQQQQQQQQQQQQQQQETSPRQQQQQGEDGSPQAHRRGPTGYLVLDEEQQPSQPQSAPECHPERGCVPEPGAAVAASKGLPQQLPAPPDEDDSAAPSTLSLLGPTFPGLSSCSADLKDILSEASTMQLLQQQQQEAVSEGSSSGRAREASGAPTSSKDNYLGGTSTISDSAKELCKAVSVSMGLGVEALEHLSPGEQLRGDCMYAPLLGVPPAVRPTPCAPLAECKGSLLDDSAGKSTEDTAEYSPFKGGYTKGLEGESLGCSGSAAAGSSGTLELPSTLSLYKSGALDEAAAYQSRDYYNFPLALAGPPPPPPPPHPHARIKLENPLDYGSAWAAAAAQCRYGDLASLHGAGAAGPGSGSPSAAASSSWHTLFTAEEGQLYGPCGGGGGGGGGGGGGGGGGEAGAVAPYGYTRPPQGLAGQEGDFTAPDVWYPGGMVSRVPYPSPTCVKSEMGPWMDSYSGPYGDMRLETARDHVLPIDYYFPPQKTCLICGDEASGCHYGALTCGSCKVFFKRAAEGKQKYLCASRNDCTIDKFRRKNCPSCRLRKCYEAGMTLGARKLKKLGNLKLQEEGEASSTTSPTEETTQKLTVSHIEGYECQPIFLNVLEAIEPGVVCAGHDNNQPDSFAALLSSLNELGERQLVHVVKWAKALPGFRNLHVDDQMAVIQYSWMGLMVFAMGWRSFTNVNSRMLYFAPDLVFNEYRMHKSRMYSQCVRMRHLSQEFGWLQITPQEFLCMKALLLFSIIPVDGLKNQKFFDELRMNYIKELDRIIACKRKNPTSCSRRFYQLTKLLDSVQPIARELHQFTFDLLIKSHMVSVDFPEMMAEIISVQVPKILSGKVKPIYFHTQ
# Outline: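 Radioligand binding to chimpanzee AR expressed in Sf9/Sf21 cells, cell-free, measured 72 h after dosing by lysate-based scintillation counting. Loss of signal vs DMSO; initial duplicate screen at 25 uM, actives retested in concentration series.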
# [5] = molecular target: Estrogen receptor (Homo sapiens) (UniProt P03372); test: OT_ER_ERaERa_1440: Odyssey Thera (OT) 24-hour HEK293T Protein-Complementation Assay for Estrogen Receptor-alpha/-alpha Homodimer (AID 2283349);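 note: hits raise fluorescence above DMSO for agonists and antagonists alike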
# Sequence of Estrogen receptor (Homo sapiens) (P03372 whole entry, looked up, the tested form may be a part): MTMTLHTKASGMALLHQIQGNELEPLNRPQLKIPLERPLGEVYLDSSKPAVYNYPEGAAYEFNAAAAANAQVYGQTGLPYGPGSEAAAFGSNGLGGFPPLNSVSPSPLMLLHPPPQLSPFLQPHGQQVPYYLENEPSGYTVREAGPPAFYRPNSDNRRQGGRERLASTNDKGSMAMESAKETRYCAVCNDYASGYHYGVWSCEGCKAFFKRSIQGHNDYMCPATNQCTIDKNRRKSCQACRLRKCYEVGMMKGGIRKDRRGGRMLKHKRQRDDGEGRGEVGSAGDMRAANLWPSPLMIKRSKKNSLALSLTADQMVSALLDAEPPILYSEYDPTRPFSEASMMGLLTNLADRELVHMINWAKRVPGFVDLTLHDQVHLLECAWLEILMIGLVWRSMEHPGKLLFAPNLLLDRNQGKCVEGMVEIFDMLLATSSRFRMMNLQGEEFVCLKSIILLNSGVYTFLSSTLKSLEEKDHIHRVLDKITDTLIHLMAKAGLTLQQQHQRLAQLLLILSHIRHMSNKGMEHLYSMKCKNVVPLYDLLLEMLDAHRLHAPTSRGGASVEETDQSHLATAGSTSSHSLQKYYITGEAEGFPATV
# Outline: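 HEK293T cells stably expressing the human ER alpha ligand-binding domain (aa 310-547) as a homodimer PCA were dosed for 24 hours. Fluorescence intensity was read by laser scanning cytometry, and gain of signal was fitted relative to DMSO vehicle.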
# [6] = molecular target: Bile acid receptor (Homo sapiens) (UniProt Q96RI1); test: NVS_NR_hFXR_Antagonist: NovaScreen (NVS) Nuclear Receptor Binding Assay for human Farnesoid X Receptor Antagonism (FXR) (AID 2283350)
# Sequence of Bile acid receptor (Homo sapiens) (Q96RI1 whole entry, looked up): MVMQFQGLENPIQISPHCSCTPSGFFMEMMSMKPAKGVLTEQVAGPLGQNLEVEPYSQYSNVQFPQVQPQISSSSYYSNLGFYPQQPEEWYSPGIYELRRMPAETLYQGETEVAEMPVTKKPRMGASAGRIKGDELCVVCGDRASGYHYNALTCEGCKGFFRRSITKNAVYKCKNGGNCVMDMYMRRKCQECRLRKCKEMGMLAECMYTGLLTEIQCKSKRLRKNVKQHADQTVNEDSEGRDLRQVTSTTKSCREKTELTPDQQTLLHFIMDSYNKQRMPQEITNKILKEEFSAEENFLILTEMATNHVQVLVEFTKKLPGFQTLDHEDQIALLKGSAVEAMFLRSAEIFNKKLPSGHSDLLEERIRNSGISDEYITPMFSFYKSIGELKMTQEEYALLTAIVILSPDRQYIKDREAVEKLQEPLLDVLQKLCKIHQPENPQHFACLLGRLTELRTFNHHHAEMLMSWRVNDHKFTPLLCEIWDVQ
# Outline: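 Cell-free TR-FRET ligand-binding read-out on human FXR (NR1H4) in antagonist mode, measured 1 h after dosing. Primary screen in duplicate at 25 uM, actives retested in concentration series; signal loss scored versus DMSO.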
# [7] = molecular target: Estrogen receptor (Homo sapiens) (UniProt P03372); test: OT_ER_ERaERa_0480: Odyssey Thera (OT) 8-hour HEK293T Protein-Complementation Assay for Estrogen Receptor-alpha/-alpha Homodimer (AID 2283351);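 note: rise in fluorescence from reassembled reporter fragments on ERα LBD homodimer in nucleus or whole cell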
# Outline: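 HEK293T cells stably expressing the human ERα ligand-binding domain (aa 310-547) as a homodimer PCA were dosed with compound for 8 h. Gain of fluorescence intensity versus DMSO vehicle was read by laser scanning cytometry.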
# [8] = molecular target: Androgen Receptor/SRC-1 Co-activator, AR (gene 367) (UniProt P10275); test: OT_AR_ARSRC1_0960: Odyssey Thera (OT) 16-hour HEK293T Protein-Complementation Assay for Androgen Receptor/SRC-1 Co-activator (AID 2283353);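 note: actives raise the signal above DMSO so potency reflects increased AR and SRC-1 complex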
# Outline: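 HEK293T cells stably expressing AR and SRC-1 fused to split Venus YFP fragments via (Gly4Ser)2 linkers were dosed for 16 h. Nuclear/cytoplasmic fluorescence ratio at 488 nm, ≥400 cells per image, fitted for gain of signal versus DMSO.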
# [9] = molecular target: T1, Estrogen receptor (Homo sapiens) + Estrogen receptor beta (Homo sapiens) (UniProt P03372+Q92731); test: OT_ER_ERaERb_1440: Odyssey Thera (OT) 24-hour HEK293T Protein-Complementation Assay for Estrogen Receptor-alpha/-beta Homodimer (AID 2283356);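 note: heteromer of ER alpha and ER beta binding domains; hits raise reporter fluorescence and both agonists and antagonists give an increase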
# T1 sequence (P03372 whole entry, looked up, the tested form may be a part): as the sequence (P03372 whole entry, looked up, the tested form may be a part) above
# T1 sequence (Q92731 whole entry, looked up, the tested form may be a part): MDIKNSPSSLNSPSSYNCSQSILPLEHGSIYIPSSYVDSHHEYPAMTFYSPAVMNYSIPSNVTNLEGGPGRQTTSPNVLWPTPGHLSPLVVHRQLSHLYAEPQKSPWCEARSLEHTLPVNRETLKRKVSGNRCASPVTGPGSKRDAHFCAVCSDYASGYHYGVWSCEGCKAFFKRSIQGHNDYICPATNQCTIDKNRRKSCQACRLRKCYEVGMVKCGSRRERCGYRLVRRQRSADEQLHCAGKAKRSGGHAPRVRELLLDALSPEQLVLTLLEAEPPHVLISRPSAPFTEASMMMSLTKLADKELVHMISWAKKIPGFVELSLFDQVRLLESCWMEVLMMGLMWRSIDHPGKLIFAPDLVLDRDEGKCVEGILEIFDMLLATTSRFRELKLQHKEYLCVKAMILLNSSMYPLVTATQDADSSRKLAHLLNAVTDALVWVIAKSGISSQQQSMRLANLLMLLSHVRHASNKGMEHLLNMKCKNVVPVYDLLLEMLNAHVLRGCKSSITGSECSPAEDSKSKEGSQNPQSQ
# Outline: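 Stable HEK293T PCA line, ERα LBD 310-547 + ERβ LBD 263-489 fused to reporter fragments; 24 h treatment; fluorescence read by laser scanning cytometry; positive fitting direction relative to DMSO.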
# [10] = molecular target: Estrogen receptor beta (Homo sapiens) (UniProt Q92731); test: OT_ER_ERbERb_0480: Odyssey Thera (OT) 8-hour HEK293T Protein-Complementation Assay for Estrogen Receptor-beta/-beta Homodimer (AID 2283357);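 note: active means signal gain over DMSO baseline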
# Sequence of Estrogen receptor beta (Homo sapiens) (Q92731 whole entry, looked up, the tested form may be a part): as above
# Outline: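 Fluorescence intensity, nuclear for agonists and nuclear plus cytoplasmic for antagonists, was quantified by laser scanning cytometry versus vehicle after 8 h treatment. The cells were HEK293T stably carrying ER beta LBD fragment-complementation partners.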
# [11] = molecular target: human Thyroid Receptor Alpha (TRa), THRA (gene 7067) (UniProt P10827); test: NVS_NR_hTRa_Antagonist: NovaScreen (NVS) Nuclear Receptor Binding Assay for human Thyroid Receptor Alpha Antagonism (TRa) (AID 2283362);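 note: activity is loss of signal relative to DMSO baseline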
# Outline: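 Extracted protein, cell-free; 1 h incubation after dosing; AlphaLISA chemiluminescence binding readout. DMSO = baseline/neg ctrl; signal loss = activity. Primary: duplicate, 25 uM; secondary: conc. series on actives.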
# [12] = molecular target: Nuclear receptor subfamily 1 group I member 2 (Homo sapiens) (UniProt O75469); test: NVS_NR_hPXR: NovaScreen (NVS) Nuclear Receptor Binding Assay for human Pregnane X Receptor (PXR) (AID 2283365);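 note: a drop in FRET signal versus DMSO baseline means the compound binds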
# Outline: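 Human PXR protein, cell-free; compound added, incubated 2 h, TR-FRET read. Signal decrease vs DMSO = binding. Screened 25 uM duplicate, actives re-run as dilution series.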
# [13] = molecular target: Glucocorticoid receptor (Homo sapiens) (UniProt P04150); test: NVS_NR_hGR: NovaScreen (NVS) Nuclear Receptor Binding Assay for human Glucocorticoid Receptor (GR) (AID 2283363);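 for AC50: activity is loss of specific radioligand binding signal relative to DMSO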
# Outline: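 Cell-free radioligand displacement assay on extracted human GR, read 16 h after dosing by filter-based scintillation counting. Screened in duplicate at 25 uM, then concentration series for actives; loss of signal versus DMSO baseline.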
# [14] = molecular target: human Peroxisome Proliferator-activated Receptor alpha (PPARa), PPARA (gene 5465) (UniProt Q07869); test: NVS_NR_hPPARa: NovaScreen (NVS) Nuclear Receptor Binding Assay for human Peroxisome Proliferator-activated Receptor alpha (PPARa) (AID 2283359);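 note: activity means loss of TR-FRET signal versus DMSO baseline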
# Sequence of human Peroxisome Proliferator-activated Receptor alpha (PPARa), PPARA (gene 5465) (Q07869 whole entry, looked up): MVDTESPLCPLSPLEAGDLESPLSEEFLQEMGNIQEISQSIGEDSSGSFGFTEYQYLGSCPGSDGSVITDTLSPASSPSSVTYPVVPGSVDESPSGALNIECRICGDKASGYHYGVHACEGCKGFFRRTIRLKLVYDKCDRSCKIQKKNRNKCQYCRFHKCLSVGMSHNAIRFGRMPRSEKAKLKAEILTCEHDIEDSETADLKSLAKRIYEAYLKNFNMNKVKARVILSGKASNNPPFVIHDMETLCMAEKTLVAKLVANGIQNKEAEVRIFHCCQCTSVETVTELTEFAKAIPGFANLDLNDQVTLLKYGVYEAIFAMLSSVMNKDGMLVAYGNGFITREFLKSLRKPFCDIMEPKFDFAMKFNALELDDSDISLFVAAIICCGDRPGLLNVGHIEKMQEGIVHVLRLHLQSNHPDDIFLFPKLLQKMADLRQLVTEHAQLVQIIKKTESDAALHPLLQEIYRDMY
# Outline: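 Cell-free TR-FRET binding assay with extracted PPARα protein, read 1 h after dosing. Primary screen in duplicate at 25 uM, with actives retested in concentration series. Loss of signal versus DMSO.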
# [15] = molecular target: Retinoic acid receptor alpha (Homo sapiens) (UniProt P10276); test: NVS_NR_hRAR_Antagonist: NovaScreen (NVS) Nuclear Receptor Binding Assay for human Retinoic Acid Alpha Receptor Antagonism (RAR) (AID 2283358)
# Outline: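 Cell-free TR-FRET binding assay with extracted human RARalpha in antagonist mode, read 2 h after dosing. Loss of signal was fitted relative to DMSO; the primary screen used 25 uM in duplicate, with concentration series on follow-up.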
# [16] = molecular target: T1, Estrogen receptor (Homo sapiens) + Estrogen receptor beta (Homo sapiens); test: OT_ER_ERaERb_0480: Odyssey Thera (OT) 8-hour HEK293T Protein-Complementation Assay for Estrogen Receptor-alpha/-beta Heterodimer (AID 2283352)
# Outline: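 Compound added to HEK293T cells carrying split-reporter-tagged ER-alpha and ER-beta LBDs, incubated 8 hours, then imaged by laser scanning cytometer. Signal rise in nucleus, or nucleus and cytoplasm, over vehicle was fitted in the positive direction.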
smiles,measurement,setting,value
Cc1nc(-c2ccc3c(c2)CCN(CCC2CCC(NC(=O)/C=C/c4ccc(F)cc4)CC2)CC3)no1 (configuration not stated),AC50,[1],0.216 µM (active)
same,outcome,[2],inactive
same,outcome,[3],inactive
same,outcome,[4],inactive
same,outcome,[5],inactive
same,outcome,[6],inactive
same,outcome,[7],inactive
same,outcome,[8],inactive
same,outcome,[9],inactive
same,outcome,[10],inactive
same,outcome,[11],inactive
same,outcome,[12],inactive
COc1cc(C=O)ccc1O,outcome,[3],inactive
same,outcome,[5],inactive
same,outcome,[6],inactive
same,outcome,[7],inactive
same,outcome,[8],inactive
same,outcome,[9],inactive
same,outcome,[10],inactive
COc1ccc(S(=O)(=O)N2C(=O)[C@@](c3ccccc3OC)(N3C[C@H](O)C[C@H]3C(=O)N(C)C)c3cc(Cl)ccc32)c(OC)c1,outcome,[3],inactive
same,AC50,[4],13.8 µM (active)
same,outcome,[5],inactive
same,outcome,[7],inactive
same,AC50,[8],40.4 µM (active)
same,AC50,[13],5.95 µM (active)
CN[C@H]1CC[C@@H](c2ccc(Cl)c(Cl)c2)c2ccc(S(N)(=O)=O)cc21,outcome,[3],inactive
same,outcome,[5],inactive
same,outcome,[7],inactive
same,AC50,[8],17.4 µM (active)
COC(=O)c1ccc(O)cc1,outcome,[3],inactive
same,outcome,[5],inactive
same,outcome,[7],inactive
same,AC50,[9],74.6 µM (active)
same,AC50,[10],63.3 µM (active)
NC(=O)Cn1c(=O)cc(CCN2CCN(c3nccc4sccc34)CC2)c2ccc(F)cc21,AC50,[1],1.82 µM (active)
same,outcome,[5],inactive
same,outcome,[7],inactive
Cc1ccc(Cl)cc1,outcome,[3],inactive
same,outcome,[5],inactive
same,outcome,[6],inactive
same,outcome,[7],inactive
Oc1ccc2ccccc2c1N=Nc1ccccc1,outcome,[3],inactive
same,outcome,[5],inactive
same,outcome,[7],inactive
same,outcome,[9],inactive
same,outcome,[14],inactive
same,outcome,[11],inactive
CCCCCCCC=O,outcome,[3],inactive
same,outcome,[5],inactive
same,outcome,[7],inactive
same,outcome,[9],inactive
same,outcome,[10],inactive
same,outcome,[14],inactive
COc1ccc2c(c1)c(CC(=O)O)c(C)n2C(=O)c1ccc(Cl)cc1,outcome,[3],inactive
same,outcome,[5],inactive
same,outcome,[8],inactive
same,outcome,[15],inactive
CN1CCN(Cc2cc(-c3ccc4[nH]c(=O)oc4c3)co2)[C@@H](c2ccc(F)cc2)C1,AC50,[1],0.445 µM (active)
same,outcome,[3],inactive
same,AC50,[13],13.2 µM (active)
CCCCCCCCCCCCCCCCCC(=O)O,outcome,[3],inactive
same,outcome,[5],inactive
same,outcome,[7],inactive
same,AC50,[14],0.608 µM (active)
CCCCc1ccc2c(n1)[C@@H](c1ccc(OC)cc1C[C@H](C)C(=O)O)[C@H](C(=O)O)[C@H]2c1ccc2c(c1)OCO2,outcome,[2],inactive
same,outcome,[5],inactive
same,outcome,[7],inactive
same,outcome,[9],inactive
same,outcome,[13],inactive
O=C(O)Cc1ccccc1Nc1c(Cl)cccc1Cl,outcome,[3],inactive
same,outcome,[5],inactive
same,outcome,[9],inactive
CCNc1cccc(C)c1,outcome,[4],inactive
same,outcome,[5],inactive
same,outcome,[7],inactive
Cc1ccc(C)c(C)c1,outcome,[5],inactive
same,outcome,[7],inactive
same,outcome,[16],inactive
same,outcome,[8],inactive
same,outcome,[9],inactive
same,outcome,[10],inactive
Cc1cccc(C)c1O,outcome,[5],inactive
same,outcome,[7],inactive
same,outcome,[8],inactive
same,outcome,[9],inactive
same,outcome,[10],inactive
same,outcome,[12],inactive
CCCCCCCCCCCCCCCC,outcome,[5],inactive
same,outcome,[7],inactive
C=CCc1ccc(O)c(OC)c1,AC50,[4],21 µM (active)
same,outcome,[5],inactive
same,outcome,[7],inactive
